Among the data in PubChem BioAssay (NCI) are growth values, retold here.

Test systems include HCT-15 colon; HT29 colon; SNB-75 CNS; PC-3 prostate; SK-MEL-5 melanoma; UACC-62 melanoma; LOX IMVI melanoma; SK-MEL-28 melanoma; EKVX NSCLC; SN12C renal; UO-31 renal; TK-10 renal; ACHN renal; CAKI-1 renal; A498 renal; CCRF-CEM leukemia; MOLT-4 leukemia; SNB-19 CNS; U251 CNS; SK-MEL-2 melanoma.
Common to all, as to test: NCI-60 one-dose screen, 48 h (100 = growth as untreated, 0 = no growth, -100 = all killed)
Conditions in all cases: 10 µM unless noted

Molecules are shown by their SMILES. This is part of a sample that, as a whole, favours compounds with a hit. Of some 83,000 tested, about 20% had one in any assay.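 The test compound was applied at a single concentration to cells in 96-well plates for 48 hours, and percent growth was recorded.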 A number with no mark means an inactive call. Calls of active or inactive are those of the source. Rule for the calls: active = growth percent below 10; inactive = the rest.

Turning to `Nc1cc2[nH]c(=O)c3ccccc3c2cc1Br`, the growth was 52.6% in the assay with HCT-15 colon; 111% in the assay with HT29 colon; 57% in the assay with SNB-75 CNS; 81.5% in the assay on PC-3 prostate; 67.2% with SK-MEL-5 melanoma; 80.7% with UACC-62 melanoma. Moreover, the growth in the assay with LOX IMVI melanoma was 74.5%; with SK-MEL-28 melanoma, 97.8%; in the assay with EKVX NSCLC, 44.7%; in the assay with SN12C renal, 72.8%; in the assay on UO-31 renal, 41.2%; in the assay with TK-10 renal, 45.2%. For the same molecule, the growth in the assay on ACHN renal is 93.9%; in the assay on CAKI-1 renal, 54.3%; in the assay with A498 renal, 37.7%; with CCRF-CEM leukemia it was 81.2%; in the assay on MOLT-4 leukemia it was 87.3%.

As to `c1ccc(-c2n(Cc3ccc4ccccc4n3)c3ccccc3[n+]2Cc2ccc3ccccc3n2)cc1`, the growth is 47.9% with HCT-15 colon; 0.506% (active) in the assay with HT29 colon; 10.6% in the assay on SNB-19 CNS; 12.1% in the assay with U251 CNS; 5.27% (active) in the assay on PC-3 prostate; -95.9% (active) in the assay on SK-MEL-5 melanoma. Further, the growth was -45% (active) in the assay with UACC-62 melanoma; -75.8% (active) in the assay with LOX IMVI melanoma; -4.75% (active) in the assay with SK-MEL-28 melanoma; -20.7% (active) with SK-MEL-2 melanoma; 13.5% in the assay on EKVX NSCLC; 2.63% (active) with SN12C renal. The growth was 27.8% in the assay on UO-31 renal; 34.2% with ACHN renal; -17.6% (active) with CAKI-1 renal; -16.4% (active) with A498 renal; 12.5% in the assay on CCRF-CEM leukemia; -16.9% (active) in the assay with MOLT-4 leukemia.

Regarding `COc1cc2nc(SCc3cc(OC)c(OC)c(OC)c3)n(-c3ccccc3OC)c(=O)c2cc1OC`, the growth in the assay with HCT-15 colon is 75.4%; in the assay on HT29 colon, 66.6%; in the assay with SNB-75 CNS, 62.8%; in the assay with U251 CNS, 86.8%; in the assay with PC-3 prostate, 61.1%; in the assay with UACC-62 melanoma, 72.5%. In addition, the growth is 77.3% in the assay with LOX IMVI melanoma; 78.9% in the assay with SK-MEL-28 melanoma; 98% in the assay on SN12C renal; 36.3% in the assay with UO-31 renal; 88.5% in the assay with ACHN renal; 42.9% in the assay with CAKI-1 renal. The growth is 25.5% in the assay with A498 renal and 46.8% in the assay with MOLT-4 leukemia.

Consider `Nc1c(Br)cc(Br)cc1-c1n[nH]c(=O)[nH]c1=O`, for which the growth in the assay on HCT-15 colon was 98.1%; in the assay on HT29 colon, 99.7%; in the assay on SNB-75 CNS it was 85.5%; in the assay on U251 CNS, 100%; in the assay on PC-3 prostate it was 99%; with UACC-62 melanoma it was 106%. Besides, the growth in the assay on LOX IMVI melanoma is 96.1%; in the assay on SK-MEL-28 melanoma, 110%; in the assay on SN12C renal, 109%; with UO-31 renal, 74.3%; in the assay on ACHN renal, 91.9%; in the assay with CAKI-1 renal, 86.4%. Also, the growth with A498 renal is 91.7%; in the assay with MOLT-4 leukemia it was 65.8%.

For the molecule `O=c1[nH]c(=S)[nH]c(=O)n1Cc1cccc2ccccc12`, the growth in the assay on HCT-15 colon was 98.3%; in the assay with HT29 colon it was 110%; with SNB-75 CNS, 81.8%; in the assay on U251 CNS it was 93.1%; in the assay with PC-3 prostate it was 92.8%; in the assay with UACC-62 melanoma, 89.7%. The growth with LOX IMVI melanoma is 94.3%; in the assay on SK-MEL-28 melanoma, 103%; with SN12C renal, 101%; in the assay on UO-31 renal, 93%; in the assay on ACHN renal, 97.7%; in the assay with CAKI-1 renal, 86.9%. For the same molecule, the values for the growth with A498 renal and in the assay with MOLT-4 leukemia were 85.4% and 99.7%, respectively.

As to `N#Cc1ccc(C(F)(F)F)nc1N1CCC(C(=O)Nc2ccc(Cl)cc2)CC1`, the growth in the assay on HCT-15 colon was 43.9%; in the assay on HT29 colon it was 51.5%; with SNB-75 CNS it was 105%; with U251 CNS it was 65.3%; in the assay with PC-3 prostate, 51%; in the assay with UACC-62 melanoma, 84.8%. The growth in the assay on LOX IMVI melanoma is 43.7%; in the assay on SK-MEL-28 melanoma, 87.2%; in the assay with SN12C renal, 80.3%; with UO-31 renal it was 74%; in the assay with ACHN renal, 68.7%; in the assay on CAKI-1 renal, 73.1%. Besides, the growth is 64.2% in the assay on A498 renal, 82.5% in the assay on CCRF-CEM leukemia and 41% in the assay on MOLT-4 leukemia.

Take `Clc1ccc2c(N3CCN(c4ccnc(NC5CCCCC5)n4)CC3)ccnc2c1`: the growth in the assay with HCT-15 colon is 2.81% (active); in the assay with HT29 colon, 3.22% (active); in the assay with SNB-75 CNS it was 65.6%; in the assay on U251 CNS it was 40.4%; with PC-3 prostate it was 36.7%; with SK-MEL-28 melanoma, 36.8%. Besides, the growth in the assay with SK-MEL-2 melanoma is 72.9%; in the assay on UO-31 renal, 22.4%; in the assay on ACHN renal it was 45.5%; in the assay on CAKI-1 renal it was 57.8%; in the assay on A498 renal, -40.7% (active); in the assay on CCRF-CEM leukemia it was 8.39% (active). Further, the growth in the assay on MOLT-4 leukemia was -3.75% (active).

In the case of `Clc1nc(-c2ccccn2)nc2sc3c(c12)CCCCCC3`, the growth in the assay with HCT-15 colon was 84.2%; with HT29 colon, 99.3%; in the assay with SNB-75 CNS, 85%; in the assay with U251 CNS, 97.2%; with PC-3 prostate it was 92.2%; in the assay on UACC-62 melanoma it was 96%. The growth was 67.8% in the assay on LOX IMVI melanoma; 89.3% in the assay with SK-MEL-28 melanoma; 16.4% in the assay on UO-31 renal; -20.4% (active) in the assay on ACHN renal; -65.2% (active) in the assay with CAKI-1 renal; 118% in the assay with A498 renal. The figures for the growth in the assay on CCRF-CEM leukemia and with MOLT-4 leukemia were 72.4% and 67.7%, respectively.

Take `NC(=O)c1nc2c([nH]c1=O)CCCC2`: the growth in the assay with HCT-15 colon was 102%; in the assay with HT29 colon, 101%; in the assay with SNB-75 CNS, 89.6%; with U251 CNS it was 106%; in the assay with PC-3 prostate, 101%; with UACC-62 melanoma it was 106%. Besides, the growth was 99.1% with LOX IMVI melanoma; 103% in the assay with SK-MEL-28 melanoma; 106% in the assay with SK-MEL-2 melanoma; 114% in the assay with EKVX NSCLC; 107% with SN12C renal; 83.5% in the assay with UO-31 renal. Besides, the growth with TK-10 renal is 102%; in the assay on ACHN renal, 106%; in the assay on CAKI-1 renal, 93%; in the assay on A498 renal, 99.4%; in the assay with CCRF-CEM leukemia, 94.4%; in the assay with MOLT-4 leukemia, 97.3%.
